An excerpt weighted towards active compounds, which were near 5.7% of everything screened.
ssDAF-12 act = S. stercoralis DAF-12 nuclear receptor activators, primary screen, cell-based, luminescence, HEK293, GRIP1 co-expression, lit1-tk-luc; Nuclear hormone receptor DAF-12 (Strongyloides stercoralis); activation, % at 6.8 µM; HEK293 ssDAF-12/GRIP1 lit1-tk-luc reporter; % of 3 µM dafachronic acid response; actives 1% (n = 370,000); AID 652126, 2013;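 active means activation above the mean over all tested compounds plus 3 SD, cut at about 0.9% in these data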;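 further: 0% = DMSO-only wells and 100% = 3 µM delta7-dafachronic acid wells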
AHR act = AHR activators, primary screen, cell-based, luminescence, luciferase reporter, human; AHR-responsive luciferase reporter cells; actives 2.5% (n = 320,000); Aryl hydrocarbon receptor (Homo sapiens), P35869; activation, % at 5 µM; in the data active means activation above about 47%;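 further: 0% = vehicle wells and 100% = reference agonist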
DAX1 inh-1 = DAX1 (NR0B1) inhibitors on StAR promoter, primary screen, cell-based, luminescence, SF-1 (NR5A1), full-length DAX-1. AID 652010, 2013. inhibition, % at 6.8 µM. HEK293T StAR-luciferase reporter, SF-1/DAX-1 repression relief. actives 1.1% (n = 370,000);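 active means inhibition above the mean over all tested compounds plus 3 SD, cut at about 3.6% in these data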;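 further: 0% = DAX-1 cells with DMSO and 100% = cells lacking DAX-1 with DMSO; higher inhibition means more luminescence from relief of DAX-1 repression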
hgDAF12 agonist = H. glycines DAF-12 receptor agonists, primary screen, cell-based, luminescence, HEK293, GAL4 fusion, UAS-luciferase; AID 687014, 2013; HEK293 GAL4-hgDAF12 UAS-luciferase reporter, agonist luminescence; normalized to butyrate control; activation, % at 6.8 µM; actives 1.8% (n = 370,000); Nuclear hormone receptor DAF-12 (Heterodera glycines), GAL4 fusion;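 active means activation above a cutoff set at the mean of all screened compounds plus 3 SD, cut at about 10% in these data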;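 further: 0% = DMSO wells and 100% = sodium butyrate wells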
DAX1 inh-2 = DAX1 (NR0B1) inhibitors, primary screen, cell-based, HEK293, Gal4-DAX1, luciferase luminescence. HEK293 Gal4-DAX1 luciferase reporter. AID 504766, 2011. actives 0.99% (n = 340,000). Nuclear receptor subfamily 0 group B member 1 (Homo sapiens), P51843. inhibition, % at 6.75 µM;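 active means inhibition above the mean over all tested compounds plus 3 SD, cut at about 4.2% in these data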;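 further: 0% = DAX1-transfected cells with DMSO and 100% = empty-vector control cells with DMSO; inhibition shows as a rise in luminescence from relieved DAX1 repression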
Target sequence (P51843 207-470 limits assumed): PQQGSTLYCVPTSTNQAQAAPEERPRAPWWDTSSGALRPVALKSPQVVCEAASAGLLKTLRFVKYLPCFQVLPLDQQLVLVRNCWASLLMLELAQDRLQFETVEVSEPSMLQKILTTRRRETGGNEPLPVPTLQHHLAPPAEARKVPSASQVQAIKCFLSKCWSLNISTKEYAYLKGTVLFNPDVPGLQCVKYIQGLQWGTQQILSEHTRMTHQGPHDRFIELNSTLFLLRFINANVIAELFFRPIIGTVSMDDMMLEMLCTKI
hcDAF-12 act = H. contortus DAF-12 nuclear receptor activators, primary screen, cell-based, luminescence, HEK293, lit1-tk-luc reporter | HEK293 hcDAF-12 lit1-tk-luc reporter; 0% DMSO, 100% Δ7-dafachronic acid | activation, % at 6.8 µM | actives 1.4% (n = 370,000);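 active means activation above the mean of all tested compounds plus 3 SD, cut at about 5.5% in these data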;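 further: 100% = response to 3 µM Δ7-dafachronic acid high control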
* hit, by the source's call; . = not tested or not shown.

SMILES	ssDAF-12 act	AHR act	DAX1 inh-1	hgDAF12 agonist	DAX1 inh-2	hcDAF-12 act
Cc1cc(C)n2nc(SCC(=O)Nc3ccc(F)cc3)nc2n1	-1	-4	0	0	1	-1
CCN1CCN(Cc2ccc(OCc3ccccc3)cc2)CC1	-1	7	2	13*	2	3
Cc1nn(-c2ccc(Cl)cc2)c(=O)c2c(C)noc12	-1	78*	0	-2	3	0
C/C(=N\Nc1nccnc1Cl)c1ccc(O)c(C)c1	0	4	2	12*	-1	4
COc1ccc(C(O)Cc2nccn2C)cc1 (configuration not stated)	-2	0	0	-1	1	-1
CCOc1ccccc1/C=C/C(=O)NCC(=O)N1CCC(N(C)C2CCCCC2C)CC1 (configuration not stated)	-1	8	0	1	0	-1
Cc1cccc(OCC(=O)Nc2cc(NC(=O)COc3cccc(C)c3C)cc(C(=O)O)c2)c1C	-1	0	0	-1	0	1
Cc1cc(O)cc(=O)n1-c1cc(F)c(F)c(F)c1	0	.	0	1	.	0
O=c1cc(-c2ccccc2)oc2cccc(O)c12	0	.	1	4	4.9*	-1
CCN(C(=O)COC(=O)CSc1ccc(F)cc1)c1c(N)n(Cc2ccccc2)c(=O)[nH]c1=O	-1	-2	1	2	2	0
Cc1nc2c([nH]c3ccccc32)c(=O)n1N	1.2*	27	0	2	.	3
COCCNC(=O)c1cc2c3ccccc3n(C)c2s1	-1	49*	0	1	0	-1
COc1cccc(-c2ccc(NC(=O)C3CCCN(Cc4ccccn4)C3)cc2)c1 (configuration not stated)	-1	.	-1	2	0	-1
COC(=O)Nc1nc2ccc(SC(C)C)cc2[nH]1	0	25	-2	6	-1	0
CC(OC(=O)c1ccccc1C(=O)N(C)c1ccccc1)C(=O)Nc1ccccc1[N+](=O)[O-] (configuration not stated)	0	0	-2	2	-1	-2
Oc1c(C=C2N=c3ccccc3=N2)sc(=S)n1-c1ccc(F)cc1	-1	15	-1	1	0	1
CCOC(=O)c1c(C)[nH]c(C)c1C(=O)CSc1nc2ccccc2[nH]1	-2	59*	0	-1	1	-2
CCOc1cc(OCC)cc(C(=O)N2CCC[C@@H]2C(=O)N2CCC[C@@H]2C(=O)NCc2ccccc2Cl)c1	1.0*	.	-1	3	.	2
CCOC(=O)c1cc(-c2csc(-c3ccc(C(C)(C)C)cc3)n2)on1	-1	1	0	0	3	-1
Cc1cc2nc(-c3ccc(SCC(=O)Nc4ccc(S(=O)(=O)N5CCCC5)cc4)nc3)[nH]c2cc1C	0	32	3.7*	10	0	4
CC(C)(C)c1ccc(-c2n[nH]c(=S)n2/N=C/c2ccncc2)cc1	-1	75*	0	4	0	-1
O=[N+]([O-])c1ccc(O)c(/C=N/n2cnc3ccccc32)c1	-2	56*	0	1	0	-2
Fc1ccccc1CSc1nc2ccccc2[nH]1	0	2	3	12*	0	5
NC(=O)C1CCN(CC(O)COc2ccc(-c3ccccc3)cc2)CC1 (configuration not stated)	0	.	1	-4	5.6*	-2
CCCCn1nnnc1SCC(=O)Nc1ccc(F)cc1	-1	16	0	1	-1	0
SMILES	ssDAF-12 act	AHR act	DAX1 inh-1	hgDAF12 agonist	DAX1 inh-2	hcDAF-12 act
COc1ccc(C(=O)Nc2ccc(/C(C)=N/NC(=O)c3ccncc3)cc2)cc1	0	9	1	9	1	1
O=C(NC1CCCCC1)C(c1ccnc2ccccc12)n1c(=O)c(-c2ccco2)nc2ccccc21 (configuration not stated)	1.1*	.	2	4	.	2
COc1ccccc1NC(=O)c1cc2ccccc2nc1C	-2	57*	0	-1	0	-2
CCOc1cc(C(=O)NCCCn2ccnc2)cc(OCC)c1OCC	-1	50*	0	-1	1	5
N=C1SC(CC(=O)Nc2ccccc2[N+](=O)[O-])C(=O)N1c1ccccc1 (configuration not stated)	1.6*	-3	0	-2	-1	0
CC(C)(CN1CCCC1)NS(=O)(=O)c1ccccc1	-1	3	0	0	0	-2
Clc1ccc(-c2nnc(N3CCCC3)nn2)cc1	0	8	2	10	8.8*	4
CNS(=O)(=O)c1cccc(C(=O)NCC2(N3CCCCC3)CCCCC2)c1	-1	-2	0	-1	0	2
Cc1cccc(NC(=S)N2CCN(Cc3ccccc3)CC2)c1C	-1	0	0	1	-1	5.9*
CCOc1ccc(NC(=S)Nc2cccc3cnccc23)cc1	0	60*	-1	1	-1	0
Cn1cnc([N+](=O)[O-])c1Sc1nc(N)nc2c1ncn2C1OC(CO)C(O)C1O (configuration not stated)	-1	.	-3	3	1	-3
COc1ccc(NC(=O)COc2cc(C)cc(C)c2)cc1S(=O)(=O)N1CCCCC1	-2	0	-6	-3	-4	-3
COc1ccc(NC(=O)Nc2ccc3c(c2)C(=O)N([C@H](C)CO)C[C@H](C)[C@@H](CN(C)S(=O)(=O)c2ccc(OC)cc2)O3)cc1	-1	0	0	-1	6.4*	-1
COc1cc2c3c(cccc3c1)C(=O)N(CCN1CCCC1)C2=O	-1	.	-2	-1	8.7*	5
O=C(c1cnc2nc3ccccc3n2c1)c1cc(F)ccc1O	0	28	3	7	0	5.6*
Nc1[nH]c(C(=O)c2ccccc2)c(-c2ccccc2Br)c1C(=O)c1ccccc1	0	.	0	0	.	-1
Cc1ccc(/C=N/NC(=O)c2cccc(S(=O)(=O)Nc3ccccc3Cl)c2)s1	-2	53*	-1	0	-2	-1
COc1ccc(C(=O)NN)cc1	-1	8	0	9	1	2
Cc1cc(C(=O)NCCC2=CCCCC2)ccc1[N+](=O)[O-]	-1	2	3	11*	.	3
COc1ccc(-c2noc(-c3ccc(Cl)cc3)n2)cc1	.	3	.	.	.	.
